# Assay results: PubChem BioAssay (NCI)
# The panel holds about 83,000 compounds, 20% with a hit somewhere; the sample as a whole holds those more often.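 Interpretation: 100, growth as untreated; towards 0, rising growth inhibition; 0, no net growth; 0 to -100, cell death. Compounds scoring below 10 were considered active.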 Values without a mark were called inactive. The source made the active and inactive calls.
# Key:
# Test in all cases: NCI-60 one-dose screen, 48 h (100 = growth as untreated, 0 = no growth, -100 = all killed)
# Conditions in all cases: 10 µM unless noted
# [1] = system: NCI-H23 lung
# [2] = system: NCI-H226 lung
# [3] = system: NCI-H322M lung
# [4] = system: HOP-62 NSCLC
# [5] = system: NCI-H460 lung
# [6] = system: HOP-92 NSCLC
# [7] = system: NCI-H522 lung
# [8] = system: A549/ATCC NSCLC
# [9] = system: 786-0 renal
# [10] = system: COLO 205 colon
# [11] = system: DU-145 prostate
# [12] = system: K-562 leukemia
# [13] = system: MALME-3M melanoma
# [14] = system: MDA-MB-231 breast
# [15] = system: RXF 393 renal
# [16] = system: SF-268 CNS
# [17] = system: SF-295 CNS
# [18] = system: SF-539 CNS
# [19] = system: UACC-257 melanoma
# [20] = system: M14 melanoma
SMILES,growth [1] [%],growth [2] [%],growth [3] [%],growth [4],growth [5] [%],growth [6],growth [7],growth [8] [%],growth [9],growth [10],growth [11],growth [12],growth [13],growth [14] [%],growth [15],growth [16] [%],growth [17],growth [18],growth [19],growth [20]
CC1=Cc2ccccc2OC12C=Cc1ccccc1O2 (stereo not given),86.5,91.7,89.7,89.5%,104,98.6%,97.2%,104,105%,110%,119%,92.3%,98.7%,89.8,97.8%,98.8,97.2%,97.8%,114%,107%
CCCCc1nc2c(N)nc3ccccc3c2n1Cc1ccc(OC)cc1,60.5,73.3,92.1,77.4%,63.3,-3.74% (active),68.5%,65.8,65.4%,48.4%,83.4%,23.2%,87.6%,75.8,58.4%,81.1,56.5%,84.2%,72%,67.3%
Cc1ccc2c(n1)C(=O)C(Cl)=C(Nc1ccccc1C(=O)OC(C)(C)C)C2=O,10.6,74.9,98.7,95.3%,86.2,-72% (active),-33.8% (active),102,-79.2% (active),-66.1% (active),-56.2% (active),-15.7% (active),-45.9% (active),55.5,-81.7% (active),79.6,91.8%,83.1%,-63.5% (active),-10.6% (active)
C#CCOc1cccc(/C(N)=N/C(N)=N/c2nc3ccccc3s2)c1,50.2,68.1,96.3,-36.3% (active),90.5,125%,96.9%,10.8,107%,119%,97.4%,82.2%,111%,81.9,116%,100,31.2%,105%,107%,95.8%
Cc1ccc(Nc2nc(SC(C)C)nc(-c3ccccc3)c2C#N)cc1,86.1,76.1,70.7,72.2%,95.2,80.7%,83.7%,96.2,92.2%,112%,104%,103%,75.3%,82.1,84.1%,82,93.9%,84.3%,113%,116%
Cc1cc(NS(=O)(=O)c2ccc(NC(=O)CSc3nc4ccccc4c(=O)n3-c3ccccc3)cc2)no1,92.2,93.4,83.9,98.5%,108,88.6%,91.9%,101,104%,106%,108%,54.1%,94.7%,98.7,93.8%,98.9,99.2%,95.3%,98.4%,90.3%
CCN1CCN(c2ccc(NC(=O)Nc3ccc4c(ccn4-c4ccnc(C(=O)NC)c4)c3)cc2C(F)(F)F)CC1,81.8,92.8,85.5,79.1%,75.6,84.7%,105%,91.3,10.3%,97.9%,86%,-9.49% (active),-65.2% (active),58.1,-30.7% (active),83.9,-47.1% (active),-55.3% (active),96.7%,17.9%
O=C1C(N2CCN(c3ccccc3)CC2)=C(Cl)C(=O)c2ncccc21,46.3,91.3,95.2,63.9%,38.7,128%,-16.2% (active),91.5,105%,65.2%,45.7%,6.19% (active),-1.87% (active),75.3,27.8%,79.4,103%,81.2%,55.4%,69.6%
